{"source": "PubChem BioAssay AID720641", "about": "(ICCB-Longwood Screening Facility, Harvard Medical School, 2013)", "assay": "Staphylococcus aureus RN4220 growth blockers – two temperatures, LtaS inhibitor project, primary screen (AID 720641)", "settings": "S. aureus RN4220 growth, OD600, 20 h, 42 °C, stronger effect = lower value", "note": "Where “and” joins values, the source holds several entries; their conditions need not be identical. Equal entries are not always repeated. The whole screen tested about 170,000 compounds, of which about 900 (0.53%) were called active.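 How the source made its calls: active means relative growth at most 50% at the other temperature and 20+ points below 30 °C, or under 10% at both; inactive means the rest, inconclusive results apart.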 Only a selection was taken, and actives are over-represented in it overall.", "data": [{"compound": "O=C(CSc1nnc(-c2ccccc2)o1)N(CC1CCCO1)c1nc2ccccc2s1", "note": "(stereo not given)", "values": [{"measurement": "relative growth", "result": "101% (inactive)"}, {"measurement": "relative growth", "setting": "measured here: growth at 30 °C", "result": 92.8, "unit": "%"}]}, {"compound": "O=C(CSc1ccccn1)Nc1cc(C(F)(F)F)cc(C(F)(F)F)c1", "values": [{"measurement": "relative growth", "result": "112% (inactive)"}, {"measurement": "relative growth", "setting": "measured here: growth at 30 °C", "result": 86.3, "unit": "%"}]}, {"compound": "Cc1ccc(NC(=O)c2nc(S(=O)(=O)Cc3cccc(C)c3)ncc2Cl)cc1", "values": [{"measurement": "relative growth", "result": "8.42% (active)"}, {"measurement": "relative growth", "setting": "measured here: growth at 30 °C", "result": 21.7, "unit": "%"}]}, {"compound": "CC1Cc2ccccc2N1c1ccc2ccccc2n1", "note": "(stereo not given)", "values": [{"measurement": "relative growth", "result": "94.3% (inactive)"}, {"measurement": "relative growth", "setting": "measured here: growth at 30 °C", "result": 99.6, "unit": "%"}]}, {"compound": "COc1ccccc1CN=C(C)c1ccccc1O", "values": [{"measurement": "relative growth", "result": "101% (inactive)"}, {"measurement": "relative growth", "setting": "measured here: growth at 30 °C", "result": 99.1, "unit": "%"}]}, {"compound": "O=C(Oc1ccc(Cl)cc1)c1csc(C2COc3ccccc3O2)n1", "note": "(stereo not given)", "values": [{"measurement": "relative growth", "result": "92.8% (inactive)"}, {"measurement": "relative growth", "setting": "measured here: growth at 30 °C", "result": 92.7, "unit": "%"}]}, {"compound": "Oc1ccc(-n2cccc2)cc1", "values": [{"measurement": "relative growth", "result": "84.2% (inactive)"}, {"measurement": "relative growth", "setting": "measured here: growth at 30 °C", "result": 92.9, "unit": "%"}]}, {"compound": "O=C(N/C=C/c1ccsc1)Nc1cc(C(F)(F)F)cc(C(F)(F)F)c1", "values": [{"measurement": "relative growth", "result": "-2.07% (active)"}, {"measurement": "relative growth", "setting": "measured here: growth at 30 °C", "result": -0.58, "unit": "%"}]}, {"compound": "O=C(NCCSc1ccccc1)c1cccnc1Oc1ccccc1", "values": [{"measurement": "relative growth", "result": "115% (inactive)"}, {"measurement": "relative growth", "setting": "measured here: growth at 30 °C", "result": 76.2, "unit": "%"}]}, {"compound": "COCCn1c(SC)nc2c(c1=O)SCC2", "values": [{"measurement": "relative growth", "result": "96% (inactive)"}, {"measurement": "relative growth", "setting": "measured here: growth at 30 °C", "result": 94.8, "unit": "%"}]}, {"compound": "COc1ccc(OCCn2c(S(=O)(=O)Cc3ccccc3)nc3ccccc32)cc1", "values": [{"measurement": "relative growth", "result": "132% (inactive)"}, {"measurement": "relative growth", "setting": "measured here: growth at 30 °C", "result": 101, "unit": "%"}]}, {"compound": "Sc1ccc2ccccc2c1", "values": [{"measurement": "relative growth", "result": "82.2% (inactive)"}, {"measurement": "relative growth", "setting": "measured here: growth at 30 °C", "result": 91, "unit": "%"}]}, {"compound": "Cc1oc2c(c1C(=O)NC(C)c1ccccc1)C(=O)c1ccccc1C2=O", "note": "(stereo not given)", "values": [{"measurement": "relative growth", "result": "9.3% (active)"}, {"measurement": "relative growth", "setting": "measured here: growth at 30 °C", "result": 14, "unit": "%"}]}, {"compound": "CCn1c(CCl)nc2cc(C(=O)O)ccc21", "values": [{"measurement": "relative growth", "result": "119% (inactive)"}, {"measurement": "relative growth", "setting": "measured here: growth at 30 °C", "result": 82.3, "unit": "%"}]}, {"compound": "O=C(COc1ccccc1)NC(C(=O)O)C12CC3CC(CC(C3)C1)C2", "note": "(stereo not given)", "values": [{"measurement": "relative growth", "result": "112% (inactive)"}, {"measurement": "relative growth", "setting": "measured here: growth at 30 °C", "result": 83.1, "unit": "%"}]}, {"compound": "CC(C)NC(=O)CSc1ccccc1C(=O)Nc1ccc(-n2cnnn2)cc1", "values": [{"measurement": "relative growth", "result": "102% (inactive)"}, {"measurement": "relative growth", "setting": "measured here: growth at 30 °C", "result": 89.2, "unit": "%"}]}, {"compound": "N#C/C(=C\\c1ccccc1F)c1ccccc1", "values": [{"measurement": "relative growth", "result": "110% (inactive)"}, {"measurement": "relative growth", "setting": "measured here: growth at 30 °C", "result": 92.3, "unit": "%"}]}, {"compound": "c1snnc1C12CC3CC(CC(C3)C1)C2", "values": [{"measurement": "relative growth", "result": "103% (inactive)"}, {"measurement": "relative growth", "setting": "measured here: growth at 30 °C", "result": 109, "unit": "%"}]}, {"compound": "CC1CCCCN1S(=O)(=O)c1ccc(I)cc1", "note": "(stereo not given)", "values": [{"measurement": "relative growth", "result": "103% (inactive)"}, {"measurement": "relative growth", "setting": "measured here: growth at 30 °C", "result": 105, "unit": "%"}]}, {"compound": "N#Cc1c(-c2ccco2)cc(C2CC2)nc1SCC(=O)c1ccc(Br)cc1", "values": [{"measurement": "relative growth", "result": "82.6% (inactive)"}, {"measurement": "relative growth", "setting": "measured here: growth at 30 °C", "result": 76.7, "unit": "%"}]}, {"compound": "O=C(Nc1c[nH]c2ccccc12)NC1CCCC1", "values": [{"measurement": "relative growth", "result": "103% (inactive)"}, {"measurement": "relative growth", "setting": "measured here: growth at 30 °C", "result": 62.5, "unit": "%"}]}, {"compound": "CCc1ccc(CNC(=O)c2ccc(CS(=O)c3ccc(Br)cc3)o2)cc1", "note": "(stereo not given)", "values": [{"measurement": "relative growth", "result": "19.5% (active)"}, {"measurement": "relative growth", "setting": "measured here: growth at 30 °C", "result": 45.9, "unit": "%"}]}, {"compound": "CCOC(=O)c1oc2ccccc2c1N=Cc1c(O)n(CC)c(=S)n(CC)c1=O", "values": [{"measurement": "relative growth", "result": "99% (inactive)"}, {"measurement": "relative growth", "setting": "measured here: growth at 30 °C", "result": 93.3, "unit": "%"}]}, {"compound": "CCOC(=O)c1c(NC(=O)C(F)(F)F)sc2c1CCCC2", "values": [{"measurement": "relative growth", "result": "101% (inactive)"}, {"measurement": "relative growth", "setting": "measured here: growth at 30 °C", "result": 93.2, "unit": "%"}]}, {"compound": "Cc1cccc(Nc2cc(C)nc(-n3nc(C)cc3C)n2)c1", "values": [{"measurement": "relative growth", "result": "-0.22% (active)"}, {"measurement": "relative growth", "setting": "measured here: growth at 30 °C", "result": -0.24, "unit": "%"}]}, {"compound": "Cc1ccc(-n2c(C)ccc2C)cc1", "values": [{"measurement": "relative growth", "result": "97.4% (inactive)"}, {"measurement": "relative growth", "setting": "measured here: growth at 30 °C", "result": 101, "unit": "%"}]}, {"compound": "CC(C)Oc1ccc(NC(=O)c2cc3ccccc3o2)cc1", "values": [{"measurement": "relative growth", "result": "87.3% (inactive)"}, {"measurement": "relative growth", "setting": "measured here: growth at 30 °C", "result": 89.7, "unit": "%"}]}, {"compound": "Cc1ccc(Nc2c(-c3ccc(C)s3)nc3ccccn23)cc1", "values": [{"measurement": "relative growth", "result": "107% (inactive)"}, {"measurement": "relative growth", "setting": "measured here: growth at 30 °C", "result": 89.8, "unit": "%"}]}, {"compound": "N#CCSc1ccccc1NC(=O)CN1CCc2sccc2C1c1cccs1", "note": "(stereo not given)", "values": [{"measurement": "relative growth", "result": "94.4% (inactive)"}, {"measurement": "relative growth", "setting": "measured here: growth at 30 °C", "result": 87, "unit": "%"}]}, {"compound": "CC(C)C(C(=O)O)n1c(=S)[nH]c2ccccc2c1=O", "note": "(stereo not given)", "values": [{"measurement": "relative growth", "result": "77.7% (inactive)"}, {"measurement": "relative growth", "setting": "measured here: growth at 30 °C", "result": 94.8, "unit": "%"}]}, {"compound": "CC1(C)S[C@@H]2[C@H](N=CN3CCCCCC3)C(=O)N2[C@H]1C(=O)O", "values": [{"measurement": "relative growth", "result": "93.7% (inactive)"}, {"measurement": "relative growth", "setting": "measured here: growth at 30 °C", "result": 82.3, "unit": "%"}]}, {"compound": "CCOC(=O)Nc1nc2c(ccc3ccccc32)s1", "values": [{"measurement": "relative growth", "result": "92.4% (inactive)"}, {"measurement": "relative growth", "setting": "measured here: growth at 30 °C", "result": 91.2, "unit": "%"}]}, {"compound": "CC(NC(=O)Nc1ccccc1)c1ccccc1", "note": "(stereo not given)", "values": [{"measurement": "relative growth", "result": "76.7% (inactive)"}, {"measurement": "relative growth", "setting": "measured here: growth at 30 °C", "result": 91.3, "unit": "%"}]}, {"compound": "CCC(C)NC(=O)Cn1nc(-c2ccccc2)c2cc(Cl)ccc21", "note": "(stereo not given)", "values": [{"measurement": "relative growth", "result": "105% (inactive)"}, {"measurement": "relative growth", "setting": "measured here: growth at 30 °C", "result": 86.8, "unit": "%"}]}, {"compound": "CCN1CCCC1CNC(=O)c1nnc(Cc2ccccc2OC)o1", "note": "(stereo not given)", "values": [{"measurement": "relative growth", "result": "79.5% (inactive)"}, {"measurement": "relative growth", "setting": "measured here: growth at 30 °C", "result": 88.3, "unit": "%"}]}, {"compound": "Cc1c(C(=O)NC2CCCC2)oc2ccc(S(=O)(=O)N(C)C3CCCCC3)cc12", "values": [{"measurement": "relative growth", "result": "142% (inactive)"}, {"measurement": "relative growth", "setting": "measured here: growth at 30 °C", "result": 89.2, "unit": "%"}]}, {"compound": "Clc1ccc(C(Cn2ccnc2)OCc2ccsc2Cl)c(Cl)c1", "note": "(stereo not given)", "values": [{"measurement": "relative growth", "result": "-0.03% (active) and -0.62% (active)"}, {"measurement": "relative growth", "setting": "measured here: growth at 30 °C", "result": "0.13% and 0.06%"}]}, {"compound": "O=S(=O)(NC1CCCC1)c1ccc(S(=O)(=O)N2CCN(c3ncccn3)CC2)cc1", "values": [{"measurement": "relative growth", "result": "100% (inactive)"}, {"measurement": "relative growth", "setting": "measured here: growth at 30 °C", "result": 79.4, "unit": "%"}]}, {"compound": "Cc1ccc2nc(CN3CCc4sccc4C3c3cccs3)cn2c1", "note": "(stereo not given)", "values": [{"measurement": "relative growth", "result": "0.12% (active)"}, {"measurement": "relative growth", "setting": "measured here: growth at 30 °C", "result": -0.28, "unit": "%"}]}, {"compound": "CC(Oc1ccccc1)C(=O)NC1CCCCC1", "note": "(stereo not given)", "values": [{"measurement": "relative growth", "result": "110% (inactive)"}, {"measurement": "relative growth", "setting": "measured here: growth at 30 °C", "result": 98.3, "unit": "%"}]}, {"compound": "CO/N=C(/C(=O)N[C@@H]1C(=O)N2C(C(=O)O)=C(CSc3nc(=O)c(O)nn3C)CS[C@H]12)c1csc(N)n1", "values": [{"measurement": "relative growth", "result": "-0.87% (active)"}, {"measurement": "relative growth", "setting": "measured here: growth at 30 °C", "result": -0.54, "unit": "%"}]}, {"compound": "c1ccc2cc3cnccc3cc2c1", "values": [{"measurement": "relative growth", "result": "3.61% (active)"}, {"measurement": "relative growth", "setting": "measured here: growth at 30 °C", "result": 2.36, "unit": "%"}]}, {"compound": "NC(=O)c1ncoc1-c1cccc(Cl)c1", "values": [{"measurement": "relative growth", "result": "108% (inactive)"}, {"measurement": "relative growth", "setting": "measured here: growth at 30 °C", "result": 76, "unit": "%"}]}, {"compound": "CNC(=O)C1CCN(S(=O)(=O)c2c(C)noc2/C=C/c2cccc(C)c2)CC1", "values": [{"measurement": "relative growth", "result": "107% (inactive)"}, {"measurement": "relative growth", "setting": "measured here: growth at 30 °C", "result": 81.4, "unit": "%"}]}, {"compound": "CN(C)/N=C/c1ccc(OC(=O)c2ccco2)cc1", "values": [{"measurement": "relative growth", "result": "91.3% (inactive)"}, {"measurement": "relative growth", "setting": "measured here: growth at 30 °C", "result": 89.5, "unit": "%"}]}]}
